Bioassay records from PubChem.
An excerpt weighted towards active compounds, which were near 0.78% of everything screened.
PINK1 modulator: A Quantitative High throughput Screen to Identify Chemical Modulators of PINK1 Expression; PINK1 immunofluorescence, high-content cytometry, 24 h; Potency, µM (doses to about 76.6 µM), without a hit: at the top dose activation (PINK1 increase), usual class: activators; hit rate 0.2% among 410,000; active means well fitted activation curve with a large enough effect; inconclusive means small, poorly fitted or top-dose-only effect; cell line not stated here; further: potency means the concentration at half of the fitted maximal effect; % of control where 0% means no effect; nearly all actives have a fitted effect of over 65% in size
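PINK1 protein level read as immunofluorescence by microplate cytometer in a fixed, stained stable cell line after 24 h exposure to five compound concentrations, with CCCP as control.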
CCT chaperon mod: High-Throughput Screening for Modulators of Cytosolic Chaperonin Activity; activity change, % (no concentration beside the values), hits read low; purified chaperonin ATPase assay, HTRF ADP detection, 30 min; hit rate 0.3% among 360,000; in the data active means activity change below about -30%; further: on the % scale 0 is the no-effect control and ±100 the full control effect
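Nucleotide hydrolysis assay: TRiC at 20–40 nM final (set by batch activity) with 10 uM ATP, 30 min at 37 °C, in presence of 76 uM compound. Detection by competitive ADP HTRF, 30 min ambient.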
PI4K2A block: qHTS for small molecular inhibitors of PI4K2A; Phosphatidylinositol 4-kinase type 2-alpha (Homo sapiens), Q9BTU6; purified PI4K2A, ADP-Glo luminescence, 1 h; stronger effect = lower value; activity change, negative = inhibition, % at 76.9 µM; hit rate 0.13% among 420,000; in the data active means activity change below about -50%; inconclusive means mostly about -30% to -49%;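 further: -100% = wells without enzyme as full effect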
Target sequence (Q9BTU6 whole entry, looked up): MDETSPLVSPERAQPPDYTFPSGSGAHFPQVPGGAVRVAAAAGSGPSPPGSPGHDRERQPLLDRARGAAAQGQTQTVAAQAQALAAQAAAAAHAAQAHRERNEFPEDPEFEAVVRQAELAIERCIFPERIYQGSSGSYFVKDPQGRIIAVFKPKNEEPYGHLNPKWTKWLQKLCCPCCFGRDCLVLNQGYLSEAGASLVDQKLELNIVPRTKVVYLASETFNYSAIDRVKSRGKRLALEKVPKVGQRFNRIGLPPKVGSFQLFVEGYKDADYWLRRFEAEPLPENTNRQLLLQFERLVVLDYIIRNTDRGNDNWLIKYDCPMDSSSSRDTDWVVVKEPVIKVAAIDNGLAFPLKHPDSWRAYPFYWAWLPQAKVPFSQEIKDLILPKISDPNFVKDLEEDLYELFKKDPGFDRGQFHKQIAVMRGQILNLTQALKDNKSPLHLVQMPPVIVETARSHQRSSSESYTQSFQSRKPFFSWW
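PI4K2A activity was measured by ADP-Glo luminescence: enzyme (4 ug/mL stock) and phosphatidylinositol (1.2 mM stock) in Tris pH 7.5/MgCl2/EGTA/Triton X-100 buffer were reacted with ATP (300 microM stock) for one hour at ambient temperature.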
PGK inhibitor: qHTS Assay to Find Inhibitors of Phosphoglycerate Kinase; Phosphoglycerate kinase, glycosomal (Trypanosoma brucei brucei), P07378; AID 602233, 2012; hit rate 0.043% among 380,000; PGK/GAPDH coupled, Kinase-Glo luminescence, 60 min; Potency, µM (series often up to 57.5 µM), without a hit: top-dose activity change, negative = inhibition, hits mostly inhibitors; further: potency means the concentration at half of the fitted maximal effect; on the % scale 0 is the no-effect control and ±100 the full control effect; nearly all actives have a fitted effect of over 60% in size
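Recombinant glycosomal PGK reaction used 1,3-bisphosphoglycerate generated in-well by GAPDH (100nM final) in 100mM TEA pH 7.6, 5mM MgCl2, 0.01% Tween-20. After 60 minutes at room temperature, ATP was read by Kinase-Glo Plus luminescence end-point.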
GLS inhibitor: qHTS for Inhibitors of Glutaminase (GLS) | Glutaminase kidney isoform, mitochondrial (Homo sapiens), O94925 | Potency, µM (top dose mostly 45.5 µM), inactives show at the top dose activity change, negative = inhibition, most hits filed as inhibitors | AID 624170, 2012 | GLS enzymatic activity, qHTS titration | hit rate 0.21% among 410,000; further: potency means the concentration at half of the fitted maximal effect; on the % scale 0 is the no-effect control and ±100 the full control effect
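Read-out is an Amplex red fluorescence increase coupled through glutamate oxidase and HRP, measured before and after 30 min room-temperature incubation. hKGA is in 45 mM KH2PO4 (pH 8.2) with 0.02% Tween-20; glutamine added as 1mM solution.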
Starred values were filed as active, the others as inactive; i = inactive; ? = inconclusive; nt = no result shown; [ ] = dose if it differs, or a comment. Unless noted, the call rests on the fitted dose curve; in most records, active means well fitted curve in the direction sought with a large enough effect; inconclusive means small, poorly fitted or top-dose-only effect, or another doubt; inactive means no such curve, though single readings can be large; an effect the other way counts as inactive or inconclusive.

SMILES | PINK1 modulator | CCT chaperon mod | PI4K2A block | PGK inhibitor | GLS inhibitor
O=C1OC(c2cc(I)c(O)c(I)c2)(c2cc(I)c(O)c(I)c2)c2ccccc21 | nt | nt | nt | nt | 25.1µM*
CC1Sc2c(C(=O)O)c(=O)c3cc(F)c(N4CCNCC4)cc3n21 (stereo not given) | nt | nt | -4.7 | nt | nt
Clc1ccc(OCC#CCN2CCCC2)cc1 | 2.6% | -34.2* | -3.6 | i | -3.1%
O=c1[nH]c(=O)n(-c2ccc(F)cc2)c(O)c1C=Nc1ccccc1N1CCCC1 | 35.5µM* | -1.8 | -2.5 | i | -1.8%
O=[N+]([O-])c1ccc(NCc2ccccc2)c2nonc12 | 39.8µM* | -4.1 | -6.1 | i | -3.2%
O=C1CN=C(c2ccccc2)c2cc([N+](=O)[O-])ccc2N1 | 0.9% | -2.8 | -2.7 | 0.0% | -6.4%
O=C(CBr)Nc1ccc(Cl)cc1C(=O)c1ccccc1F | nt | nt | -2.0 | nt | nt
O=[N+]([O-])c1ccc(NCc2ccc(Cl)cc2)c2ccncc12 | 5.4% | -0.7 | -2.7 | -9.0% | -8.6%
Cc1ccc(CCN2CC(C(=O)N3CCC4(CC3)OCCO4)CC2=O)cc1 (stereo not given) | -0.5% | -64.4* | -3.7 | i | 1.2%
CCOP(=O)(C#Cc1ccccc1)C(O)c1ccc(Br)cc1 (stereo not given) | -0.6% | -0.6 | 2.5 | 0.1% | 6.3%
O=C(O)c1ccccc1-c1ccc(C=C2C(=O)N(c3ccccc3)C(=S)N(c3ccccc3)C2=O)o1 | 0.2% | -2.0 | -14.7 | -7.5% | 8.91µM*
CN1CCN(CC#CCOc2ccc(Cl)cc2)CC1 | 0.4% | -6.2 | 0.0 | -1.7% | 10.9%
C[C@]12CCC(=O)C=C1CC[C@H]1C2CC[C@@]2(C)[C@@H]1CC[C@]2(C)O (stereo not given in full) | nt | nt | nt | nt | 3.9%
COc1ccc(OC)c(N2C(=O)NC(=O)/C(=C\c3ccc([N+](=O)[O-])s3)C2=O)c1 | 6.1% | 1.7 | -21.2 | -19.1% | 10µM*
Cc1cc(/C=C2\C(=O)NC(=O)N(c3ccccc3F)C2=O)c(C)n1-c1cc(C(=O)O)cc(C(=O)O)c1 | 2.3% | -4.3 | -25.2 | 11.2µM* | 5.01µM*
CCN(CC)C(=O)c1ccc2c(c1)C1C=CCC1C(C(=O)O)N2 (stereo not given) | 1.2% | -5.6 | -25.9 | 17.8µM* | 7.08µM*
CC(=O)[C@@]1(O)CC[C@@H]2[C@@H]3CCC4=CC(=O)CC[C@]4(C)[C@]3(F)[C@@H](O)C[C@@]21C | nt | nt | nt | nt | 0.5%
Cc1cc(/C=C2\C(=O)NC(=O)N(c3ccc(F)cc3)C2=O)c(C)n1-c1cccc(C(=O)O)c1 | -0.5% | -2.5 | -7.9 | 10.6% | ?
Cc1cc(O)c2c(c1)C(=O)[C@@]13C(=C2O)C(=O)[C@H]2C(O)[C@@H]1[C@H]1C(O)[C@@H]3C(=O)C3=C(O)c4c(O)cc(C)cc4C(=O)[C@@]312 (stereo not given in full) | nt | nt | -75.8* | nt | nt
Cc1ccc(CN2CCN(CC(=O)N3CCC4(CC3)OCCO4)C2=O)cc1 | -0.7% | -2.0 | -5.5 | -4.6% | -10.6%
COc1ccc(N2C(=O)CC(N3CC=C(c4ccccc4)CC3)C2=O)cc1 (stereo not given) | 0.4% | -61.2* | 3.8 | -8.1% | -4.4%
CC(N)C(=O)c1ccccc1 (stereo not given) | nt | nt | nt | nt | -5.1%[99.4 µM]
O=c1c(C2CC(c3ccc(-c4ccc(Br)cc4)cc3)Cc3ccccc32)c(O)sc2ccccc12 (stereo not given) | nt | nt | -6.6 | nt | nt
O=C1CN=C(c2ccccc2)c2ccccc2N1 | 8.2% | -53.1* | -1.6 | -3.2% | -4.2%
Cc1ccc(N2C(=O)NC(=O)/C(=C/c3ccoc3)C2=O)cc1 | 2.1% | -1.3 | -23.9 | 11.2µM* | 9.3%
SMILES | PINK1 modulator | CCT chaperon mod | PI4K2A block | PGK inhibitor | GLS inhibitor
COP(=O)(C#Cc1ccccc1)C(O)c1ccc(Br)cc1 (stereo not given) | 0.0% | -104.6* | -0.4 | 1.5% | -4.6%
CN1C(=O)NC(=O)/C(=C/c2ccc([N+](=O)[O-])o2)C1=O | 0.6% | -0.4 | ? | 14.1µM* | 118.5%
C[C@]12CC[C@H]3[C@@H](CCC4=CC(=O)CC[C@@H]43)[C@@H]1CC[C@@H]2OC(=O)CCC1CCCCC1 | nt | nt | -1.2 | nt | nt
S=P(c1ccccc1)(c1ccccc1)c1c[n+](Cc2ccccc2)c2ccccn12 | nt | nt | -1.4 | nt | nt
CN1C(=O)NC(=O)/C(=C\c2ccc([N+](=O)[O-])o2)C1=O | -3.7% | 1.3 | -21.2 | ? | 7.08µM*
C[C@]12CC[C@H]3[C@@H](CCC4=CC(=O)CC[C@@]43C)[C@@H]1CC[C@@H]2C(=O)O | nt | nt | -5.8 | nt | nt
C[C@]12CC[C@@H]3c4ccc(OC(=O)N(CCCl)CCCl)cc4CC[C@@H]3[C@H]1CC[C@@H]2OP(=O)(O)O | nt | nt | nt | nt | -15.0%
CC(=O)NC1CC2CCCC(C1)N2 (stereo not given) | 2.5% | -0.6 | -0.6 | -4.7% | -18.3%
C[C@]12CC[C@H]3[C@@H](CC=C4C[C@@H](O)CC[C@@]43C)[C@@H]1CC[C@@H]2O | nt | nt | -0.8 | nt | 6.6%
O=C(O)c1cccc2c1NC(c1cccc([N+](=O)[O-])c1)C1CC(Sc3ccccc3[N+](=O)[O-])C(Cl)C21 (stereo not given) | -2.8% | -46.2* | -4.1 | -20.1% | 5.1%
CCCN1C2CCCC1CC(NC(C)=O)C2 (stereo not given) | 0.7% | -32.8* | -5.5 | 0.0% | -8.4%
CN1C(=O)NC(=O)/C(=C/c2ccc([N+](=O)[O-])s2)C1=O | ? | 0.0 | -24.1 | -23.2% | -10.9%
Cc1c(P(=S)(c2ccccc2)c2ccccc2)[n+]2ccccc2n1CCc1ccccc1 | 25.1µM* | nt | 3.0 | nt | -6.2%
CN1CCC(N(Cc2ccccc2)c2ccccc2)CC1 | nt | nt | 0.1 | nt | nt
N/C(=N\N=C/c1ccc(-c2ccc(O)c(C(=O)O)c2)o1)N[N+](=O)[O-] | -3.8%[38.3 µM] | 0.2 | -12.2 | 10µM* | -21.2%
C[C@]12CC[C@H](O)CC1=CCC1C2CC[C@@]2(C)C1CC[C@@H]2OCc1ccccc1 (stereo not given in full) | 4.9% | -32.3* | 15.2 | -4.5% | -8.9%
C=C1[C@@H](OC(C)=O)[C@]23C[C@@H]1[C@@H](OC(C)=O)CC2[C@]12C4C[C@H]3[C@H]1N(CC)C[C@]4(C)CC[C@@H]2O (stereo not given in full) | 1.1% | -67.8* | 3.4 | 2.0% | 7.4%
Cc1ccc(-n2c(O)c(C=Nc3ccccc3N)c(=O)[nH]c2=O)cc1C | 2.0% | -3.4 | -19.3 | 3.2% | 20.0%
CC/C(=N\Nc1ccccc1)c1c(O)n(-c2ccc(OC)cc2)c(=O)[nH]c1=O | -1.3% | 1.4 | -1.2 | -11.0% | 10µM*
